Screening results from PubChem BioAssay.
Rows were chosen to be rich in hits. Some 6.9% of all compounds tested hit in one or more screens of this group.
Giardia killer = Giardia lamblia killing; Giardia lamblia trophozoite viability; activity change, % at 7.66 µM, hits read low; 340,000 tested, 0.15% active; AID 540267; in the data active = activity change below about -80%; inconclusive = between about -30% and that limit;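 note: parasites exposed to compound for two days anaerobically before the ATP read; % is set by controls: 0 for no effect and ±100 for the full control effect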
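ATP-content bioluminescence gauges trophozoite survival. Cells (100/well) receive compound and incubate anaerobically for 48 hrs at 37 deg C; detection reagent follows for 15-30 min at room temperature.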
Vif-APOBEC3F blk = inhibitors of Vif-A3F interaction; HeLa A3F-eYFP + Vif (tagged APOBEC3F with the HIV-1 protein that degrades it), YFP fluorescence increase; Potency, µM (doses to about 46.1 µM), inactives show at the highest dose activity, negative = active; 390,000 tested, 0.2% active; AID 602313; note: potency is the fitted concentration of half-maximal effect; % of control where 0% means no effect; nearly all actives have a fitted effect of over 65% in size
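Fluorescence increase (Ex 488/Em 500-530) after overnight compound treatment at 37 deg C flags inhibition of Vif-driven A3F-eYFP loss in stable HeLa A3F-eYFP/Vif cells seeded overnight beforehand.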
Vif-APOBEC3G blk = Vif-A3G binding inhibition | 410,000 tested, 0.076% active | HeLa A3G-eYFP + Vif (tagged APOBEC3G with the HIV-1 protein that degrades it), YFP fluorescence, overnight | Q9HC16 | Potency, µM (top dose mostly 46.1 µM), for the others: top-dose activity, negative = active, actives largely listed as inhibitors; note: potency is the fitted concentration of half-maximal effect; % is set by controls: 0 for no effect and ±100 for the full control effect; nearly all actives have a fitted effect of over 60% in size
Target sequence (Q9HC16 whole entry, looked up): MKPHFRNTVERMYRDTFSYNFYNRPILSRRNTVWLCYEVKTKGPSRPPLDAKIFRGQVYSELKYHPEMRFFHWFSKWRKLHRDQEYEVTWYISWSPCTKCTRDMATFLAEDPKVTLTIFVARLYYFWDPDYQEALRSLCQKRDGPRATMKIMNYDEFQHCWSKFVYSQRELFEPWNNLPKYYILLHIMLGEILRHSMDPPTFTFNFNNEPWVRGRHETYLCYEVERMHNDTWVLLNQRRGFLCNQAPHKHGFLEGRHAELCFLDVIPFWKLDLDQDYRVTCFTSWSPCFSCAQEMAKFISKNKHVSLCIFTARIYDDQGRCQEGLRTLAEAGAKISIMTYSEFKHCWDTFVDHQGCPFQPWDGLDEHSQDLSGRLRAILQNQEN
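Read-out is eYFP fluorescence (Ex 488/Em 500-530) from Vif-expressing HeLa A3G-eYFP cells; more signal means A3G escaped Vif-mediated degradation. Cells plated overnight, compound pinned in, incubated overnight at 37 deg C.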
MCF10A rerep = DNA re-replication induction in MCF 10a cells | 350,000 tested, 2.9% active | MCF 10A DNA re-replication, Hoechst nuclear intensity, 48 h | Potency, µM (titrated, usually from 46.1 µM), for the others: at the top dose activity, positive = re-replication, most hits filed as activators; note: potency is the fitted concentration of half-maximal effect; % of control where 0% means no effect; nearly all actives have a fitted effect of over 50% in size
SW480 rerep = inducers of DNA re-replication in SW480 colon cancer cells. AID 624297. 340,000 tested, 1.8% active. Potency, µM (titrated, usually from 46.1 µM), inactives show at the top dose re-replication activation, usual class: activators. SW480 DNA re-replication, Hoechst DNA content imaging, 48 h; note: potency is the fitted concentration of half-maximal effect; % of control where 0% means no effect; nearly all actives have a fitted effect of over 55% in size
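Per well, 250 cells were exposed to pinned compound for 48 hr. Nuclear DNA was visualised with Hoechst (40 min, 37 C) and total object intensity recorded by fluorescence scanning.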
IL1B secr inh = blocks inflammasome-driven IL-1 beta release; THP-1 LPS/ATP IL-1B secretion, AlphaLISA, 16 h; hits give low values; activity change, % at 57.5 µM; 360,000 tested, 4.7% active; AID 743279; in the data active = activity change below about -50%; inconclusive = mostly about -30% to -49%; note: % is set by controls: 0 for no effect and ±100 for the full control effect
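THP-1 cells pretreated 1 hr with compounds (up to 57.5 uM final), then stimulated with LPS (250 ng/mL final) plus ATP (1.25 mM final); secreted IL-1B measured by AlphaLISA after 16 hr, decreased signal indicating inhibition.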
Starred values were filed as active, the others as inactive; i = inactive; ? = inconclusive; / = no result given; [ ] = remark or other dose. Unless noted, calls come from the whole dose curve; as a rule, active = well fitted curve in the direction sought with a large enough effect; inconclusive = small, poorly fitted or top-dose-only effect, or another doubt; inactive = no such curve, though single readings can be large; an effect the other way counts as inactive or inconclusive.

SMILES	Giardia killer	Vif-APOBEC3F blk	Vif-APOBEC3G blk	MCF10A rerep	SW480 rerep	IL1B secr inh
CCOC(=O)c1c(C)[nH]c(C)c1S(=O)(=O)NCC(=O)Nc1cccc(SC)c1	/	-11.0%	-0.8%	/	/	/
Cc1cccc2c1Sc1ccc(Cl)cc1CC2N1CCNCC1 (configuration not stated)	19.8	1.7%	?	11.6µM*	28.7%	-98.5*
COc1cccc(C=C(C(C)=O)C(=O)c2ccccc2)c1	/	/	/	/	/	-113.4*
Cc1ccc(-n2cc(CN3CCN(c4ccccn4)CC3)c(-c3ccc(F)cc3)n2)cc1	8.0	6.3%	3.5%	18.4µM*	?	?
Cc1ccc(C2(c3ccccc3)NC(=O)N(CC(=O)N3CC(=O)Nc4ccccc43)C2=O)cc1C (configuration not stated)	5.2	3.6%	-3.3%	0.7%	-17.3%	0.0
COc1cccc(CN2C(=O)c3ccccc3Sc3ccc(C(=O)N(C)Cc4ccccc4)cc32)c1	/	-5.0%	-2.4%	/	/	/
CC(=O)Nc1ccc(OCC(O)Cn2c3ccccc3c3ccccc32)c(C)c1 (configuration not stated)	-13.5	-4.2%	-22.2%	44.2%	18.6%	-59.9*
COC(=O)[C@@]1(Cc2ccc(F)cc2)[C@H]2c3cc(C(=O)N4CCCC4)n(CCCNc4ncc(C(F)(F)F)cc4Cl)c3C[C@H]2CN1C(=O)c1ccccc1	-3.7	-1.2%	-6.5%	5.8µM*	?	0.0
Cc1nc2ccccc2c(=O)n1NC(=O)COc1ccccc1	6.5	1.2%	1.5%	?	-3.8%	20.8
CSc1ccccc1-n1nnnc1SCC(=O)Nc1cc(C)ccc1C	23.9	-3.8%	0.0%	2.3%	3.9%	-51.2*
CCNC(=O)N1C(CC(=O)OCC)C(=O)NC2CCCCC21 (configuration not stated)	-15.8	2.7%	-1.2%	-7.3%	-5.7%	3.3
CC(=O)N1CCc2cc(S(=O)(=O)NC(CC(C)C)C(=O)NCCc3ccccc3)ccc21 (configuration not stated)	/	-3.0%	-6.5%	/	/	/
Cc1nc(N2CCOCC2)c2c(C(=O)N3CCN(c4cc(Cl)ccc4C)CC3)c(C)oc2n1	/	1.5%	-1.6%	/	/	/
O=C(C[N+]12CN3CN(CN(C3)C1)C2)c1ccc(-c2ccccc2)cc1	/	/	1.2%	/	/	/
Cc1noc2ncnc(Sc3ccc(Cl)cc3)c12	9.6	-2.8%	-29.4%	11.6µM*	?	-115.2*
CCCCn1c(SCc2cccc([N+](=O)[O-])c2)nc2ccsc2c1=O	7.1	-4.5%	-0.2%	16.4µM*	-8.2%	-20.0
CC(C)(C)OC(=O)NCCCC[C@H](NC(=O)c1nc[nH]c1C(=O)N1CCN(c2ccccc2)CC1)C(=O)OC(C)(C)C	32.4	5.0%	1.6%	11.5%	68.3%[9.22 µM]	-55.4*
Cc1nc2c3ccccc3n(Cc3ccccc3F)c2s1	14.2	-16.1%	?	14.6µM*	16.8%	48.7
CCOC(=O)c1[nH]c(CSc2nnc(-c3ccc(OC)cc3)o2)c(C(=O)OCC)c1C	26.6	8.4%	0.8%	16.4µM*	9.4%	-7.6
CCC(CO)Nc1nc2ccc(Cl)cc2c2ccccc12 (configuration not stated)	-27.2	-4.0%	-21.6%	?	?	-78.6*
Cc1ccc(C)c(SCC(=O)Nc2cccnc2Cl)c1	11.0	2.1%	-1.0%	1.64µM*	-16.4%	6.8
COc1ccccc1C(c1c(N)n(C)c(=O)n(C)c1=O)C(C)[N+](=O)[O-] (configuration not stated)	0.6	-21.6%	-6.8%	?	4.6%	-8.6
Cc1cc(C)c(O)c(CN(C)Cc2cc(Cl)cc(Cl)c2O)c1	-10.3	?	2.6%	1.64µM*	?	-90.3*
CC(C)c1ccc2nc(NC(=O)C3CC3)sc2c1	4.2	-3.3%	-3.3%	9.8%	4.8%	-57.3*
CCCNC(=O)c1ccc(S(=O)(=O)c2ccc(OC)cc2)c([N+](=O)[O-])c1	-5.0	4.1%	-9.0%	?	?	-92.4*
SMILES	Giardia killer	Vif-APOBEC3F blk	Vif-APOBEC3G blk	MCF10A rerep	SW480 rerep	IL1B secr inh
CCOC(=O)c1sc(N)c(C(=O)Nc2ccccc2OC)c1C	1.2	?	?	10.3µM*	16.4µM*	15.0
CC(=O)Nc1cc(-c2ccccc2Cl)cn2c(-c3ccc(S(C)(=O)=O)cc3)cnc12	/	/	-8.2%	/	/	-50.4*
COc1ccc(Cl)cc1NC(=O)Nc1ccc(C(=O)N2CCCC2)cc1	-9.3	1.3%	-3.8%	13.1%	-13.0%	-64.1*
CN(/N=C/c1ccc(N(C)C)cc1)C1=NS(=O)(=O)c2ccccc21	-14.4	i	4.47µM*	8.2µM*	7.31µM*	-11.9
CCC(=O)Oc1ccc(C(=O)Nc2ccc3c(c2)OCO3)cc1	?	9.8%	-3.7%	-2.7%	-2.9%	-58.3*
Cc1nn2c(=O)cc(COC(=O)c3cccc(NC(=O)c4ccc(F)cc4)c3)nc2s1	/	3.3%	-23.9%	/	/	/
Cc1ccc(SC(CC(=O)c2ccc(F)cc2)C(=O)O)cc1 (configuration not stated)	-8.9	5.0%	-11.4%	?	-2.6%	-96.2*
Fc1cccc(F)c1/C=N/Nc1ccccn1	4.3	0.2%	0.2%	?	27.5%	19.6
COc1cccc(-n2c(SCC(=O)Nc3cc(C)ccc3C)nc3c(oc4ccccc43)c2=O)c1	/	2.3%	2.2%	/	/	/
Cn1cc(CNCc2cn(C)nc2-c2ccc(C3CCCCC3)cc2)cn1	-1.2	0.8%	0.1%	?	?	-71.2*
Cc1cc(C)cc(NC(=O)CCc2c(C)nc3c(c2C)c(=O)n(C)c(=O)n3C)c1	/	-2.9%	1.9%	/	/	/
Cc1ccc(Cl)cc1N1CCN(CC(=O)NC2CCCc3ccccc32)CC1 (configuration not stated)	10.3	-13.7%	-11.6%	?	15.9%	-9.3
O=Cc1ccc(CS)cc1	/	/	-0.6%	/	/	/
COc1ccccc1NC(=O)Nc1ccc(-n2ccc(C(F)(F)F)n2)cc1	24.8	-0.7%	2.2%	?	17.8%	-71.2*
COc1ccc(-c2nc(NC(=O)C3CC(=O)N(c4ccc5c(c4)OCCO5)C3)sc2C)cc1 (configuration not stated)	-0.1	22.6%	?	3.26µM*	4.11µM*	17.3
Cc1c(Cl)cccc1-n1c(SCC(=O)NCc2ccccc2)nc2n[nH]c(C)c2c1=N	/	2.4%	-24.0%	/	/	/
COC(=O)c1ccc(NC(=O)CNCc2ccncc2)cc1	7.0	1.0%	2.4%	-1.1%	-49.4%	5.7
CC(C)(C)CC(C)(C)c1cc(Cc2cc(C(C)(C)CC(C)(C)C)cc(-n3nc4ccccc4n3)c2O)c(O)c(-n2nc3ccccc3n2)c1	/	/	/	-1.0%	-3.2%	/
